These results are taken from PubChem BioAssay (EPA / NIEHS).

Active and inactive are the calls of the source. Rule for the calls: active = hit-call score of the fitted dose curve at least 0.9, where 1 is the maximum; inactive = score below 0.9.

A short description of assay [1]: ATG_GLI_CIS: Attagene CIS-FACTORIAL HepG2 Assay for human Zinc Finger Protein GLI1 (AID 2282945). Particulars: HepG2, Attagene cis-factorial reporter mRNA, GLI element; actives raise or lower the signal. Put shortly: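 Transiently transfected HepG2 cells report endogenous transcription factor activity via cis-element-driven reporter units. After 24 h compound exposure, reporter mRNA was measured by RT-PCR with capillary electrophoresis; bidirectional fitting against DMSO baseline.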

A short description of assay [2]: ATG_ISRE_CIS: Attagene CIS-FACTORIAL HepG2 Assay for human Interferon Regulatory Factor 1 (IRF1) binding to an Interferon-Stimulated Response Element (ISRE) (AID 2282948). To be noted: HepG2 ISRE cis-reporter (Attagene), mRNA transcription readout; actives raise or lower the signal. Put shortly: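 Endogenous transcription factor activity read as reporter transcript abundance via RT-PCR and capillary electrophoresis. HepG2 cells transiently transfected, 24 h chemical exposure. Gain or loss fitted against DMSO baseline.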

Assay [3] is described as follows: ATG_M_32_CIS: Attagene CIS-FACTORIAL HepG2 Assay for M32 Transcription Factor (Internal Marker) (AID 2282949).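 Note: background control marker of the multiplexed CIS panel rather than a real target.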 To be noted: HepG2 Attagene cis-factorial M32 reporter, mRNA; actives raise or lower the signal. Put shortly: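 Transient MRTU transfection of HepG2; 24 h compound treatment; TriZol RNA, oligo(dT) RT, reporter PCR, 6-FAM primer extension, HpaI cut, CE. Gain/loss of signal vs DMSO.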

Assay [4] in a line: ATG_M_06_CIS: Attagene CIS-FACTORIAL HepG2 Assay for M06 Transcription Factor (Internal Marker) (AID 2282950). To be noted: HepG2 Attagene CIS-FACTORIAL M06 internal marker reporter; actives raise or lower the signal. Put shortly:
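Internal background marker within multiplexed cis-reporter HepG2 system. Cells transiently transfected, dosed 24 h; reporter mRNA measured by RT-PCR, HpaI digestion and capillary electrophoresis. Bidirectional fit relative to DMSO.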

Assay [5] deals with Hypoxia-inducible factor 1-alpha (Homo sapiens) (UniProt Q16665). The assay can be described thus: ATG_HIF1a_CIS: Attagene CIS-FACTORIAL HepG2 Assay for human Hypoxia Inducible Factor 1 (HIF1A) (AID 2282951). Particulars: HepG2 Attagene cis-factorial HIF1a reporter transcription; actives raise or lower the signal. The method in brief: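 After 24 h chemical exposure of reporter-transfected HepG2 cells, reporter cDNA was PCR-amplified, labelled by 6-FAM primer extension (2 min 95 C, 20 s 68 C, 10 min 72 C), HpaI-cut (2 h, 37 C) and analysed by CE.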

In assay [6] the target is Heat shock factor protein 1 (Homo sapiens) (UniProt Q00613). The assay is described as follows: ATG_HSE_CIS: Attagene CIS-FACTORIAL HepG2 Assay for human Heat Shock Transcription Factor 1 (HSE) (AID 2282953). To be noted: HepG2 HSE cis-reporter, Attagene RNA transcription; actives raise or lower the signal. The method in brief: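 HepG2 cells transfected with cis-promoter reporter units sensing endogenous transcription factor activity; reporter mRNA quantified 24 h post-dose by RT-PCR and capillary electrophoresis of 6-FAM-labelled products. Bidirectional fitting against DMSO.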

Assay [7] can be described thus: ATG_MRE_CIS: Attagene CIS-FACTORIAL HepG2 Assay for human Metal Responsive Element (MRE) (AID 2282954). Particulars: HepG2 MRE cis-reporter transcription, Attagene multiplex; actives raise or lower the signal. Put shortly: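 RT-PCR/capillary electrophoresis readout of reporter mRNA, 24 h post-dosing, in HepG2 cells transfected with multiplexed cis-regulated reporter constructs. Gain or loss of signal fitted bidirectionally against DMSO baseline.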

Assay [8] in a line: ATG_PBREM_CIS: Attagene CIS-FACTORIAL HepG2 Assay for human Phenobarbital-responsive Enhancer Module (PBREM) (AID 2282955). Particulars: HepG2 PBREM cis-reporter, Attagene multiplexed transcription; actives raise or lower the signal. The method in brief: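 Measures endogenous factor action on a phenobarbital-responsive enhancer module. HepG2 transiently carrying cis reporters, 24 h treatment, mRNA read-out by RT-PCR plus capillary electrophoresis.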

For assay [9], the target named is Paired box protein Pax-6 (Homo sapiens) (UniProt P26367). The assay is described as follows: ATG_Pax6_CIS: Attagene CIS-FACTORIAL HepG2 Assay for human Paired Box 6 (PAX6) (AID 2282956). To be noted: HepG2 CIS-FACTORIAL PAX6 reporter transcription, RNA readout; actives raise or lower the signal. Put shortly: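 Read-out is reporter transcript level, measured by RT-PCR with fluorescent primer extension and capillary electrophoresis after 24 h dosing of transfected HepG2 cells. Activity in either direction fitted relative to DMSO control.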

The nature of assay [10]: ATG_PPRE_CIS: Attagene CIS-FACTORIAL HepG2 Assay for human Peroxisome Proliferator-activated Response Element (PPRE) (AID 2282958). To be noted: HepG2 PPRE cis-element reporter, Attagene transcription factor profiling; actives raise or lower the signal. The method in brief: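 PPRE activity in HepG2: transient cis-reporter transfection, 24 h compound incubation, reporter mRNA by RT-PCR and CE fluorescence; gain/loss fitted against DMSO.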

Assay [11] in a line: ATG_RORE_CIS: Attagene CIS-FACTORIAL HepG2 Assay for human RAR-related Orphan Receptor Element (RORE) (AID 2282959). Particulars: HepG2 Attagene cis-factorial RORE reporter, mRNA; actives raise or lower the signal. Put shortly:
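A 24-hour exposure of transfected HepG2 hepatoma cells precedes RNA isolation and reporter RT-PCR. Labeled products are digested with HpaI and resolved by capillary electrophoresis, with gain or loss of signal scored relative to DMSO.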

Assay [12] can be described thus: ATG_Sox_CIS: Attagene CIS-FACTORIAL HepG2 Assay for human SRY-box transcription factor (SOX) (AID 2282960). To be noted: HepG2 Attagene cis-factorial SOX reporter, mRNA; actives raise or lower the signal. Put shortly: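 HepG2, cis reporter units, 24 h exposure. Reporter mRNA: RT-PCR → FAM labelling → HpaI → CE fluorescence. Bidirectional fit vs DMSO.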
The target of assay [13] is Transcription factor Sp1 (Homo sapiens) (UniProt P08047). The assay can be described thus: ATG_Sp1_CIS: Attagene CIS-FACTORIAL HepG2 Assay for human Specificity Protein 1 (Sp1) (AID 2282961). Particulars: HepG2 Sp1 cis-reporter transcription, actives raise or lower the signal. Put shortly: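 Liver-derived HepG2 cells, cis-element reporter library, 24 h treatment; RNA isolated, cDNA amplified with reporter-specific primers, FAM-labeled fragments sized on capillary analyzer. DMSO baseline, bidirectional curve fit.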

Assay [14] is described as follows: ATG_SREBP_CIS: Attagene CIS-FACTORIAL HepG2 Assay for human Sterol Regulatory Element Binding (SREBP) (AID 2282962). To be noted: HepG2 Attagene cis-factorial SREBP reporter, mRNA; actives raise or lower the signal. Put shortly: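 Endogenous SREBP activity read as cis-element-driven reporter transcript in transiently transfected HepG2, 24 h post-dosing; quantified via RT-PCR plus capillary electrophoresis of fluorescent fragments. Gain or loss of signal fitted relative to DMSO baseline.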

The target of assay [15] is Signal transducer and activator of transcription 3 (Homo sapiens) (UniProt P40763). The assay is described as follows: ATG_STAT3_CIS: Attagene CIS-FACTORIAL HepG2 Assay for human Signal Transducer and Activator of Transcription 3 (STAT3) (AID 2282963). Particulars: HepG2, Attagene cis-factorial STAT3 reporter transcription; actives raise or lower the signal. The method in brief: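 Readout: fluorescent reporter mRNA fragments resolved by capillary electrophoresis. Setup: HepG2 transfected with MRTUs reporting endogenous transcription-factor activity, dosed 24 h. Gain or loss of signal fitted bidirectionally against DMSO control.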

A short description of assay [16]: ATG_TA_CIS: Attagene CIS-FACTORIAL HepG2 Assay for human TA Basal Promoter (AID 2282964). To be noted: HepG2 Attagene CIS-factorial TA basal promoter reporter; actives raise or lower the signal. Put shortly: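 HepG2 cells transiently transfected with multiple reporter units under cis promoter elements, reporting endogenous transcription factor activity; this endpoint tracks the TA basal promoter as background control. Reporter mRNA after 24 h dosing measured by RT-PCR/capillary electrophoresis; bidirectional fits versus DMSO.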

Assay [17] has as its target Hepatocyte nuclear factor 6 (Homo sapiens) (UniProt Q9UBC0). The assay is described as follows: ATG_HNF6_CIS: Attagene CIS-FACTORIAL HepG2 Assay for human Hepatocyte Nuclear Factor 6 (HNF6) (AID 2282952). Particulars: HepG2 Attagene cis-factorial HNF6 reporter transcription; actives raise or lower the signal. The method in brief: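 Readout: fluorescent reporter-transcript fragments resolved by capillary electrophoresis after RT-PCR, reflecting endogenous factor activity in transfected HepG2. Exposure 24 h. Gain or loss of signal fitted bidirectionally against DMSO.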

Assay [18] can be described thus: ATG_PXRE_CIS: Attagene CIS-FACTORIAL HepG2 Assay for human Pregnane X Receptor Element (PXRE) (AID 2282957). Particulars: HepG2 Attagene CIS-FACTORIAL PXRE reporter, mRNA; actives raise or lower the signal. Put shortly: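 Read-out: fluorescence of reporter-specific RT-PCR products resolved by capillary electrophoresis, fitted bidirectionally relative to DMSO. Human HepG2 liver cells carried transfected cis-promoter reporter units and were exposed to chemicals for 24 h.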

The nature of assay [19]: ATG_GRE_CIS: Attagene CIS-FACTORIAL HepG2 Assay for human Glucocorticoid Response Elements (GRE) (AID 2282947). Particulars: HepG2 GRE cis-reporter, Attagene multiplex mRNA; actives raise or lower the signal. Put shortly:
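Read-out: fluorescent reporter-transcript fragments separated by capillary electrophoresis after RT-PCR. Transiently transfected HepG2 cells carrying cis-element-driven reporter units were dosed for 24 h; gain or loss of signal fitted against DMSO control.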

Chain of Transcription factor Sp1 (Homo sapiens) (P08047 whole entry, looked up, the tested form may be a part): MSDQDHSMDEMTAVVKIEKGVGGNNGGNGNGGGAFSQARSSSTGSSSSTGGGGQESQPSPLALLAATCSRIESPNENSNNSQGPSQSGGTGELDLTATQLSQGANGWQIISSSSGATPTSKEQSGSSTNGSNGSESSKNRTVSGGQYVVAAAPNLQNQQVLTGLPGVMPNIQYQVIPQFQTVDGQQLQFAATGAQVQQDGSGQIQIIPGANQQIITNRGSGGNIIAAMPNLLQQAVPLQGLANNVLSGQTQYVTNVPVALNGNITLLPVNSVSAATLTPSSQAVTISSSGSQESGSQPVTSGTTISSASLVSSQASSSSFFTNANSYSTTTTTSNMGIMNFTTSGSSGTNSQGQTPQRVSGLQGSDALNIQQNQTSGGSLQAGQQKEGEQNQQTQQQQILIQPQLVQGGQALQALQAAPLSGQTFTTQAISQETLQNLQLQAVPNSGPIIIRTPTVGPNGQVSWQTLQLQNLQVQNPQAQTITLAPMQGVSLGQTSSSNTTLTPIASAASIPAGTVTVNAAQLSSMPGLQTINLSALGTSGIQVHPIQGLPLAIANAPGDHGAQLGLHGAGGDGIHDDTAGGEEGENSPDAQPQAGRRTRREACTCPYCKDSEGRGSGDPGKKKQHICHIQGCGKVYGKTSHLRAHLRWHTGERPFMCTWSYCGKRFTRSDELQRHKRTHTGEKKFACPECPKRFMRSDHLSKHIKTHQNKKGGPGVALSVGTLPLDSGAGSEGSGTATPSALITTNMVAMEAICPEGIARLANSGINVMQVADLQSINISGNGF
Chain of Hypoxia-inducible factor 1-alpha (Homo sapiens) (Q16665 whole entry, looked up): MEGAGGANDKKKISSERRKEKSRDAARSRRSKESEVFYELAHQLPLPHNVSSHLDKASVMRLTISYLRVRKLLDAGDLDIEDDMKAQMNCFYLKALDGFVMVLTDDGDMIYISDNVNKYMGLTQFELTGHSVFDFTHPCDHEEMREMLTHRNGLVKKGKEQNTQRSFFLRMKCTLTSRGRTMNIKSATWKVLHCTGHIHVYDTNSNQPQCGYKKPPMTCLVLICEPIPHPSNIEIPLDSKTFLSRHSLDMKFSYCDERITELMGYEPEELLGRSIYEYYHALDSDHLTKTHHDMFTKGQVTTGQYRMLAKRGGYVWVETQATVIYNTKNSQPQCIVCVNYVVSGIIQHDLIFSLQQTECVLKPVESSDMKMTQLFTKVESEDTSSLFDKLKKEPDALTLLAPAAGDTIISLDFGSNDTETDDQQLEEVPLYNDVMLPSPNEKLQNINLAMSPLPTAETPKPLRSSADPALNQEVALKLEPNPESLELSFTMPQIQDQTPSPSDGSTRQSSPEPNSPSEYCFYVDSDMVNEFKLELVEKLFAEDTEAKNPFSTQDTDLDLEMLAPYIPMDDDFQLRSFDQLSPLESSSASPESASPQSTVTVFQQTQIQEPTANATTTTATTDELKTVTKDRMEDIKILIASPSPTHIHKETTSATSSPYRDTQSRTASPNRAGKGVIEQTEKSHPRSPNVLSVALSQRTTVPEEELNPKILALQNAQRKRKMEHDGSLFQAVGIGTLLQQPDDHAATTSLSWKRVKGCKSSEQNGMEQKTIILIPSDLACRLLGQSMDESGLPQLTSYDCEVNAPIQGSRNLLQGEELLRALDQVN
Chain of Hepatocyte nuclear factor 6 (Homo sapiens) (Q9UBC0 whole entry, looked up, the tested form may be a part): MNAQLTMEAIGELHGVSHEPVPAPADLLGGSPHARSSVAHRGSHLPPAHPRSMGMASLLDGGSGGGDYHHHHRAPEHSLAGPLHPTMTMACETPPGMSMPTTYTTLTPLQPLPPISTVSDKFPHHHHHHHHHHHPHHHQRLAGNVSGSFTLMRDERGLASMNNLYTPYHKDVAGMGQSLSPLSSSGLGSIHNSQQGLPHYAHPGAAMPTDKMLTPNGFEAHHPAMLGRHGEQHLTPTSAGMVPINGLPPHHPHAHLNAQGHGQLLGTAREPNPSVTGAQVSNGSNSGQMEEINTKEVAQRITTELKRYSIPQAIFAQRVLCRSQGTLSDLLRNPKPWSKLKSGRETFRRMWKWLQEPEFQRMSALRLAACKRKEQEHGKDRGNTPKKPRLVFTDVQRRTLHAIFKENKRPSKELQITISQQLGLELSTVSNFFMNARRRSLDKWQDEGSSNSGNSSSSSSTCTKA
Chain of Heat shock factor protein 1 (Homo sapiens) (Q00613 whole entry, looked up): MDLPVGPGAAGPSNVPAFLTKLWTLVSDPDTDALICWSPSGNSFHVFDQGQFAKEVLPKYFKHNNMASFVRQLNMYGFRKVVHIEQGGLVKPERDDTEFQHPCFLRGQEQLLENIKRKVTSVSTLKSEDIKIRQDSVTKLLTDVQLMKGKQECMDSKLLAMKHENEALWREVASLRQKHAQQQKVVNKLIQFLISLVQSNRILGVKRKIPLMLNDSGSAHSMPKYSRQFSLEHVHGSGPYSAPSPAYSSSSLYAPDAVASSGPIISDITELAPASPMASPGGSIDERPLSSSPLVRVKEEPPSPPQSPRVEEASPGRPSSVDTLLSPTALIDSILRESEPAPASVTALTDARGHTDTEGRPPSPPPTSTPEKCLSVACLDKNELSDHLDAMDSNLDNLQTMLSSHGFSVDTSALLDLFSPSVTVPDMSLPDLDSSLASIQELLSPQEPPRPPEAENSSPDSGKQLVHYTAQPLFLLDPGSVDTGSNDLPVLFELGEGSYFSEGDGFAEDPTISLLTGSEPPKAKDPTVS
Chain of Paired box protein Pax-6 (Homo sapiens) (P26367 whole entry, looked up): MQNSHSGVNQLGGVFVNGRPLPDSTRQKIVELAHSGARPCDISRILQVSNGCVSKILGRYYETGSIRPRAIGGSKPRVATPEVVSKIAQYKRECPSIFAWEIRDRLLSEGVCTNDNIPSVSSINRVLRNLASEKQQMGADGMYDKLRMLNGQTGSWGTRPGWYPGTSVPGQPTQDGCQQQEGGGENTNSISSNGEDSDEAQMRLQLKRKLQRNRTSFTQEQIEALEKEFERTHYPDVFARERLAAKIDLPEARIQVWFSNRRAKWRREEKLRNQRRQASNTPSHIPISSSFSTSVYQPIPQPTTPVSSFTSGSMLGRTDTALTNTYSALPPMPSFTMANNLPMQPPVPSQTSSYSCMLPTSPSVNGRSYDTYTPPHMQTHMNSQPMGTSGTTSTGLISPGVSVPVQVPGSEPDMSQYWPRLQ
Chain of Signal transducer and activator of transcription 3 (Homo sapiens) (P40763 whole entry, looked up, the tested form may be a part): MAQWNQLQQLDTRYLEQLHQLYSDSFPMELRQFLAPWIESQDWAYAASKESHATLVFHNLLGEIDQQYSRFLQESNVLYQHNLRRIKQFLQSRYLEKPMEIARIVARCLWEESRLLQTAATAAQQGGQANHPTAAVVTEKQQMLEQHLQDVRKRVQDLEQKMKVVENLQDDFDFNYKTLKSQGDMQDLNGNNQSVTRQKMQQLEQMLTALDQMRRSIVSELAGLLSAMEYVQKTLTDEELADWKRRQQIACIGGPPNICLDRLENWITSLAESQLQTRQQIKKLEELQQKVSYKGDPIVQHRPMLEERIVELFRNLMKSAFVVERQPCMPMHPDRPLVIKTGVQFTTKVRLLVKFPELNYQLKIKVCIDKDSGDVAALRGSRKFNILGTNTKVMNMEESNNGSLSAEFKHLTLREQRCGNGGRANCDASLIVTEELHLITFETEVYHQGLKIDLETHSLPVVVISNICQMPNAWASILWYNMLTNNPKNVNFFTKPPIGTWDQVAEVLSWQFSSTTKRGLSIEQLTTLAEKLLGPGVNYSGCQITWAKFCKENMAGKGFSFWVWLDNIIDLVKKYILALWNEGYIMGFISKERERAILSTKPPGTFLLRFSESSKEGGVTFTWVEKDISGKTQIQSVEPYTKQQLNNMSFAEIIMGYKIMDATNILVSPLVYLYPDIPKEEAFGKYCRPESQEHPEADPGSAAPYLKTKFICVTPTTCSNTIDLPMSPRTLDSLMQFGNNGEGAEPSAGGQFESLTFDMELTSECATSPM

Consider `C=CCc1ccc(O)c(OC)c1`, for which the molecule was classed as inactive in assay [1], in assay [2], in assay [3], in [4], in [5] and in assay [6]. Moreover, the molecule was classed as inactive in assay [7], in assay [8], in assay [9], in assay [10], in [11] and in assay [12]. Further, the molecule was classed as inactive in assay [13], in assay [14], in [15] and in [16].

Usually AC50 stands for the concentration at which the activity in the assay is half-maximal. In the case of `Cc1cccc([N+](=O)[O-])c1C`, the outcome in assay [1], in assay [2], in [3], in [4], in assay [5] and in assay [17] was inactive. For the same molecule, the call in [6], in assay [7], in [8], in [9], in [10] and in assay [12] was inactive. Further, the molecule was called inactive in assay [13], in assay [14], in [15] and in assay [16]. Moreover, the AC50 in assay [18] was 27.1 µM (active).

On to `CCCCCC(=O)O`, for which the call in assay [1], in [2], in [3], in assay [4], in assay [5] and in assay [17] was inactive. Moreover, the molecule was classed as inactive in assay [6], in assay [7], in [9], in [10], in assay [11] and in assay [12]. Further, the result in [13], in [14], in [15] and in assay [16] was inactive. For the same molecule, the AC50 in assay [18] is 53 µM (active).

Regarding `CCCCCCCCCCCCCCCCCC(=O)O`, the molecule was classed as inactive in [1], in assay [2], in assay [3], in assay [4], in assay [5] and in [17]. The molecule was classed as inactive in assay [6], in assay [7], in assay [9], in [18], in assay [11] and in [12]. The result in [13], in assay [14], in [15] and in assay [16] was inactive.

With `CC(=O)Oc1ccccc1C(=O)O`, the call in assay [1], in assay [19], in [2], in assay [3], in assay [4] and in assay [17] was inactive. Also, the molecule was called inactive in assay [7], in [9], in [11], in assay [12], in assay [13] and in assay [14]. The outcome in assay [15] and in [16] was inactive.

Regarding `CC1=C(/C=C/C(C)=C/C=C/C(C)=C/CO)C(C)(C)CCC1`, the molecule was called inactive in assay [1], in assay [2], in assay [3], in assay [4], in assay [5] and in assay [8]. In addition, the result in assay [12], in [13], in [14], in assay [15] and in [16] was inactive. Also, the AC50 was 197 µM (active) in [6]; 106 µM (active) in [7]; 49.1 µM (active) in assay [9]; 0.464 µM (active) in assay [18]; 47.6 µM (active) in assay [10]; 27.9 µM (active) in [11].

With `C1CCC(SSC2CCCCC2)CC1`, the molecule was called inactive in [1], in assay [19], in assay [2], in [3], in assay [4] and in [5]. In addition, the result in assay [6], in assay [7], in assay [8], in assay [9], in [10] and in assay [11] was inactive. For the same molecule, the call in [12], in assay [15] and in assay [16] was inactive. Moreover, the AC50 is 158 µM (active) in [13] and 100 µM (active) in assay [14].

`OC[C@@H](O)[C@@H](O)[C@H](O)[C@H](O)CO`: the molecule was classed as inactive in [1], in [2], in assay [3], in [4], in [5] and in assay [6]. In addition, the result in [7], in assay [9], in [18], in assay [11], in [12] and in assay [13] was inactive. The outcome in assay [14], in assay [15] and in assay [16] was inactive.
